Test results taken from PubChem BioAssay AID1508644 (National Center for Advancing Translational Sciences (NCATS), 2021).
Results filed as inconclusive are left out. The source made the active and inactive calls. The call rests on the fitted dose curve; in most records, active means well fitted inhibition curve with a large enough effect; inconclusive means small, poorly fitted or top-dose-only effect; inactive means no such curve, though single readings can be large or run the other way.

Each molecule was assayed against Peripheral myelin protein 22 (Rattus norvegicus) (UniProt P25094) (assay: Cell-based HiBiT reporter assay to measure PMP22 protein expression in S16 Pmp22-HiBiT cells). Settings: S16 Schwann Pmp22-HiBiT, NanoGlo luminescence, 48 h; series mostly up to 27.9 µM.
Description: Assay Provider: Jim Inglese Ph.D. National Center for Advancing Translational Science, National Institutes of Health, Rockville, MD CMT is a heterogeneous group of neurological disorders that affect approximately 1 in 2,500 people. In particular, the most common form of CMT, CMT1A is genetically linked to the duplication of the PMP22 gene which leads to Schwann cell overexpression, thus manifesting itself as a typical case of dose-sensitive diseases. To identify small molecule compounds that can mediate the expression of PMP22 we developed a phenotypic assay screening strategy by utilizing genome editing techniques to construct Schwann cell lines containing novel reporter technology to monitor the transcriptional or translational regulation of PMP22. For high sensitivity we use a bioluminescent reporter system embedded in the 3' UTR of the PMP22 gene (S16(c9) Pmp22-F2sN) to identify compounds that inhibit gene expression. […] We can further discriminate the effect of all transcriptionally active molecules on PMP22 translation or stability with an assay that incorporates a short NLuc peptide (HiBiT) at the C-terminus of expressed PMP22 (S16(f8) PMP22-HiBiT) allowing alpha complementation and luminescence detection of membrane-associated PMP22 protein. These assays were screened against the NCATS Sytravon Library Collection. Miniaturization of these assays to 1536-well plate format for quantitative high throughput screening (qHTS) yielded rich data sets immediately from the qHTS assay (S16(c9) Pmp22-F2sN), when compared with data from a cell viability assay (Cell TiterGlo) to identify compounds that decreased the output signals through cellular toxicity to streamline the selection process of actives for subsequent characterization using the HiBiT assay (S16(f8) PMP22-HiBiT).
Cell-based HiBiT reporter assay in S16 Pmp22-HiBiT cells PROTOCOL TABLE (format as described by Inglese J, Shamu CE and Guy RK. 2007) SEQUENCE No. (e.g., 1, 2, 3, etc.); PARAMETER (e.g., Cells, Incubation, Reagent, etc.); VALUE and DESCRIPTION. 1. Cells. Add 1,500 cells in 5 uL in growth media (DMEM High Glucose, No Phenol Red media + 10% heat-inactivated FBS + 1% Pen/Strep supplemented media) per well into Greiner 1536-well white/solid bottom high base, TC-treated plates. 2. Compounds. Library compounds and controls added at 23nL per well, transferred by Pin Tool. 3. Incubation. Incubate plates at 37C, 5% CO2, 95% RH for 48 h. 4. Media removal. Invert and centrifuge plates. 5. Reagent. Add 3uL NanoGlo HiBiT Lytic Detection Reagent per well of Greiner 1536-well plates. 6. Incubation. Incubate plates at room temperature for 15 min., protect from light. 7. Detector. NLuc luminescence measured using CCD-based camera (Viewlux). NOTES (numbers refer to Sequence numbers above; values are from representative experiments) 7. Luminescence Read: Clear filter; Exposure = 10 sec, Gain = High, Speed = Slow, Binning = 2X REFERENCES: 1. Inglese J, Shamu CE and Guy RK, Reporting data from high throughput screening of small molecule libraries, Nature Chemical Biology, 2007, 3(8): 438-441. doi.org/10.1038/nchembio0807-438 2. Yasgar A, Shinn P, Jadhav A, Auld DS, Michael S, Zheng W, Austin CP, Inglese J and Simeonov A, Compound Management for Quantitative High-Throughput Screening. J. Assoc. Lab. Auto., 2008, 13: 79-89. doi: 10.1016/j.jala.2007.12.004

Peripheral myelin protein 22 (Rattus norvegicus), sequence (P25094 whole entry, looked up): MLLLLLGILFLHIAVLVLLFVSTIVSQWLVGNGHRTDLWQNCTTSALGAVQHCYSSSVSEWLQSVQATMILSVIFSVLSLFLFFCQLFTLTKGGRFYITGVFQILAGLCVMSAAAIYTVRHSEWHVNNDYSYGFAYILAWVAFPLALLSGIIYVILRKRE

Potency, inactive:
Cc1cccc(-n2c(=O)c3c(c4cc(C)ccc4n3C)n(CC(=O)NCCC3=CCCCC3)c2=O)c1
CCOc1ccc(NC(=O)CSc2oc(-c3ccc(F)cc3)nc2S(=O)(=O)c2ccc(C)cc2)cc1
Cc1ccc(NC(=O)N2CCc3cc(S(=O)(=O)N4CCC(C)CC4)ccc32)cc1F
Cc1ccc(C(=O)Nc2ccc(S(=O)(=O)N3CCC(c4nc5ccccc5s4)CC3)cc2)cc1
Cc1cccc(Nc2c3c(nc4nncn24)CCC3)c1C
O=C(NCCCN1CCN(c2ccc(F)cc2)CC1)c1cc2c(Cl)nc3ccccc3c2s1
Cc1c(Cl)cccc1NC(=O)c1oc2ccc(S(=O)(=O)N3CCC4(CC3)OCCO4)cc2c1C
Cc1cc(C)c(NC(=O)Cn2c(=O)n(Cc3ccco3)c(=O)c3ccc(C(=O)NC4CCCC4)cc32)c(C)c1
COc1ccc(NC(=O)c2oc3ccccc3c2NC(=O)Cc2ccc(F)cc2)c(OC)c1
CCN(CC)CCNC(=O)c1cc(-c2ccc(Br)s2)nc2ccccc12
CCc1ccc(NC(=O)Cn2c(=O)n(-c3ccc(OC)cc3)c(=O)c3ccc(C(=O)NCc4ccc(C)cc4)cc32)cc1
COc1ccc(Nc2nc3c(S(=O)(=O)c4ccccc4)nnn3c3ccc(Cl)cc23)cc1
CCc1ccc(OCC(=O)Nc2cc3oc4ccccc4c3cc2OC)cc1
Cc1ccc(CN2C(=O)C(O)(c3c(C)[nH]c4ccccc34)c3ccccc32)cc1 (centres undefined)
CCCn1c(=N)c(C(=O)NC(C)c2ccccc2)cc2c(=O)n3ccccc3nc21 (centres undefined)
CCS(=O)(=O)c1ncc(Cl)c(C(=O)Nc2c(C(=O)c3ccc(C)cc3)oc3ccccc23)n1
CCCCS(=O)(=O)c1nc(-c2ccc(Br)cc2)cc(-c2ccccc2)c1C#N
Cc1cccc(N2CCN(C(=O)C3CCCN(S(=O)(=O)c4ccc5c(c4)oc(=O)n5C)C3)CC2)c1C (centres undefined)
Cc1ccc(C)c(NC(=O)Cn2c(=O)n(Cc3ccc4c(c3)OCO4)c(=O)c3ccc(C(=O)NC4CCCCC4)cc32)c1

Potency, active:
COC(=O)CS(=O)(=O)c1nc2ccccc2nc1N1CCCCC1 14.5 µM
Cc1ccc(C)c(NC(=O)Cn2c(=O)n(Cc3ccccc3)c(=O)c3oc4ccccc4c32)c1 14.5 µM
O=C(Cn1c(-c2cccs2)cc2ccccc21)NCCCN1CCN(c2ccc(F)cc2)CC1 6.45 µM
COc1ccccc1Nc1nn2c(=O)c3ccc(C(=O)Nc4ccc(F)cc4)cc3nc2s1 9.12 µM
Cc1ccc(C)c(N2CCN(CCCNC(=O)Cn3c(-c4cccs4)cc4ccccc43)CC2)c1 7.24 µM
O=C(Cn1c(-c2cccs2)cc2cc(F)ccc21)NCCCN1CCN(c2ccccc2F)CC1 12.9 µM
CCc1nnc(NC(=O)c2nc(S(C)(=O)=O)ncc2Cl)s1 10.2 µM
COc1ccc(NC(=O)c2nc(S(=O)(=O)Cc3ccc(C)cc3)ncc2Cl)cc1 10.2 µM
COCCCNC(=O)c1ccc(-n2c(-c3ccccc3)cc3c2CCC(C)C3)cc1 (centres undefined) 5.75 µM
COc1ccccc1-c1cc(C(F)(F)F)nc(S(=O)(=O)CCCC(=O)Nc2ccc(F)cc2F)n1 5.13 µM
Cc1ccc(NC(=O)c2nc(S(=O)(=O)Cc3cccc(C)c3)ncc2Cl)cc1 4.57 µM
CC(=O)N1CCc2c(sc(NC(=O)CSc3ccccc3)c2-c2nc3ccccc3s2)C1 16.2 µM
COc1ccccc1-c1cc(C(F)(F)F)nc(S(=O)(=O)CCCC(=O)Nc2ccccc2F)n1 10.2 µM
COC(=O)c1ccccc1NC(=O)c1nc(S(=O)(=O)Cc2cccc(C)c2)ncc1Cl 6.45 µM
Cc1ccc(S(=O)(=O)c2nnn3c2nc(NC2CCCCCC2)c2sccc23)cc1C 14.5 µM
COc1ccccc1Nc1c2c(nc3ccc(NC(=O)/C=C/c4cccc(OC)c4OC)cc13)CCCC2 5.13 µM
COc1ccc(Br)cc1CC1C(=O)Nc2ccccc21 (centres undefined) 9.12 µM
Cc1cccc(CS(=O)(=O)c2ncc(Cl)c(C(=O)Nc3nc4ccc(F)cc4s3)n2)c1 3.63 µM
Cn1c(=O)oc2cc(S(=O)(=O)N3CCCC(C(=O)N4CCN(c5ccc(Cl)cc5)CC4)C3)ccc21 (centres undefined) 4.07 µM
CCOC(=O)c1c(NC(=O)c2nc(S(C)(=O)=O)ncc2Cl)sc(C(C)=O)c1C 3.24 µM
